# Laboratory results as given in ChEMBL document CHEMBL1961873, “Compounds: GSK PKIS; Assays: Nanosyn kinase panel” (2012).
# Key:
# [1] = molecular target: Tyrosine-protein kinase Fer (Homo sapiens) (UniProt P16591); details: at 1 µM
# [2] = molecular target: Tyrosine-protein kinase Fes/Fps (Homo sapiens) (UniProt P07332); details: at 0.1 µM
# [3] = molecular target: Tyrosine-protein kinase Fes/Fps (Homo sapiens) (UniProt P07332); details: at 1 µM
# [4] = molecular target: Fibroblast growth factor receptor 1 (Homo sapiens) (UniProt P11362); details: at 0.1 µM
# [5] = molecular target: Fibroblast growth factor receptor 1 (Homo sapiens) (UniProt P11362); details: at 1 µM
# [6] = molecular target: Fibroblast growth factor receptor 2 (Homo sapiens) (UniProt P21802); details: at 0.1 µM
# [7] = molecular target: Fibroblast growth factor receptor 2 (Homo sapiens) (UniProt P21802); details: at 1 µM
# [8] = molecular target: Fibroblast growth factor receptor 3 (Homo sapiens) (UniProt P22607); details: at 0.1 µM
# [9] = molecular target: Fibroblast growth factor receptor 3 (Homo sapiens) (UniProt P22607); details: at 1 µM
# [10] = molecular target: Fibroblast growth factor receptor 4 (Homo sapiens) (UniProt P22455); details: at 0.1 µM
# [11] = molecular target: Fibroblast growth factor receptor 4 (Homo sapiens) (UniProt P22455); details: at 1 µM
# [12] = molecular target: Tyrosine-protein kinase Fgr (Homo sapiens) (UniProt P09769); details: at 0.1 µM
# [13] = molecular target: Tyrosine-protein kinase Fgr (Homo sapiens) (UniProt P09769); details: at 1 µM
# [14] = molecular target: Vascular endothelial growth factor receptor 1 (Homo sapiens) (UniProt P17948); details: at 0.1 µM
# [15] = molecular target: Vascular endothelial growth factor receptor 1 (Homo sapiens) (UniProt P17948); details: at 1 µM
# [16] = molecular target: Receptor-type tyrosine-protein kinase FLT3 (Homo sapiens) (UniProt P36888); details: at 0.1 µM
# [17] = molecular target: Receptor-type tyrosine-protein kinase FLT3 (Homo sapiens) (UniProt P36888); details: at 1 µM
# [18] = test system: T1, Receptor-type tyrosine-protein kinase FLT3 (Homo sapiens), P36888 [D835Y]; details: at 0.1 µM
# T1 sequence (whole entry): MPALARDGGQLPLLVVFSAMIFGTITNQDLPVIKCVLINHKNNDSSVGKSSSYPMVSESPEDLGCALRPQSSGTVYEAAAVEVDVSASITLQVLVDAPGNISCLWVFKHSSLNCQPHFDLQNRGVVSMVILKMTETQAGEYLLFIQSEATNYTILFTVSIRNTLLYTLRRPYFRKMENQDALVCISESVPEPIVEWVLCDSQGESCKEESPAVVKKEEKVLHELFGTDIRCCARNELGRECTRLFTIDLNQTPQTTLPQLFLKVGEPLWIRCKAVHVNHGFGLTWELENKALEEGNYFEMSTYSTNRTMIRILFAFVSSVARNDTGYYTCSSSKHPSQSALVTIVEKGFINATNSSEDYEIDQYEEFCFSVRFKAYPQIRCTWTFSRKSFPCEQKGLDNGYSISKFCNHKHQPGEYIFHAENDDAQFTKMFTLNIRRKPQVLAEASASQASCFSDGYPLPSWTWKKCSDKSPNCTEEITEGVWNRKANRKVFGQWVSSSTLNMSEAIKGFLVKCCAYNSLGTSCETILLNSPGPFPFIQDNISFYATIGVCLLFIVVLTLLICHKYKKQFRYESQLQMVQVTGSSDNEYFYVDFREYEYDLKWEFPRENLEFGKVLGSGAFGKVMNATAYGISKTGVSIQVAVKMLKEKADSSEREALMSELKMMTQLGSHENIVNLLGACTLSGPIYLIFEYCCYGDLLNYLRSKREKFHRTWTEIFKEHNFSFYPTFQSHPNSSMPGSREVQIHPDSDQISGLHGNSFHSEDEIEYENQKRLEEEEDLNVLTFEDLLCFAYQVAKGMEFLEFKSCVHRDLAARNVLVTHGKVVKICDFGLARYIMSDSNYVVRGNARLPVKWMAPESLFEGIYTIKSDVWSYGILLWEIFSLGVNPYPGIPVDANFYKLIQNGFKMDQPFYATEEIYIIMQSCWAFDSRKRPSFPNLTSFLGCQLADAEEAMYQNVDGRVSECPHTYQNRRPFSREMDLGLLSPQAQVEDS
# [19] = molecular target: Non-receptor tyrosine-protein kinase TYK2 (Homo sapiens) (UniProt P29597); details: at 1 µM;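 note: values are mean percent inhibition of TYK2 kinase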
# [20] = molecular target: T2, Tyrosine-protein kinase receptor TYRO3 (Homo sapiens) (UniProt Q06418); details: at 0.1 µM;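 note: reported percentages are averaged inhibition values of TYRO3 kinase activity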
# T2 sequence (whole entry): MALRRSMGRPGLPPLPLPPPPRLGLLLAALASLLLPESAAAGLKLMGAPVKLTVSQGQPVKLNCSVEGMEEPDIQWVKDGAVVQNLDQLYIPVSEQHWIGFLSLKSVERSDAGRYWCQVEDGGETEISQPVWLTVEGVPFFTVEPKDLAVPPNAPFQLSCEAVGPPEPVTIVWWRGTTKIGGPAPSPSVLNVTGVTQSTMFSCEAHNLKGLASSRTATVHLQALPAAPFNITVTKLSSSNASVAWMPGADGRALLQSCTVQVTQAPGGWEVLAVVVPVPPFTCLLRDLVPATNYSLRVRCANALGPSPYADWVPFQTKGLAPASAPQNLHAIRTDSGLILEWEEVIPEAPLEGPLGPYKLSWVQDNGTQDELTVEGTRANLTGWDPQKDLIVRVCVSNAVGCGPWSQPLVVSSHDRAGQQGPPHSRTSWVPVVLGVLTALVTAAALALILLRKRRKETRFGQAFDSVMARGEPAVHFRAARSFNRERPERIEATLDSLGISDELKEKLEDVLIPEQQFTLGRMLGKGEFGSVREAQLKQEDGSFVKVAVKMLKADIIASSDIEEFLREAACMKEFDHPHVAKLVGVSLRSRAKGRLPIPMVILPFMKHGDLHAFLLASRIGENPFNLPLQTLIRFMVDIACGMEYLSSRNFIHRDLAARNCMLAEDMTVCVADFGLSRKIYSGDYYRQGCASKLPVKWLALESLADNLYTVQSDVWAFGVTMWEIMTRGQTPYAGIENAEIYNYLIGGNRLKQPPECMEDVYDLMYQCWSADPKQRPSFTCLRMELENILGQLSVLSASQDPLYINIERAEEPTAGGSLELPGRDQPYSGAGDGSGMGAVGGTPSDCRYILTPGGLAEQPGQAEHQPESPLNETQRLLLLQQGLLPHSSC
# Chain of Fibroblast growth factor receptor 2 (Homo sapiens) (P21802 22-821 limits assumed): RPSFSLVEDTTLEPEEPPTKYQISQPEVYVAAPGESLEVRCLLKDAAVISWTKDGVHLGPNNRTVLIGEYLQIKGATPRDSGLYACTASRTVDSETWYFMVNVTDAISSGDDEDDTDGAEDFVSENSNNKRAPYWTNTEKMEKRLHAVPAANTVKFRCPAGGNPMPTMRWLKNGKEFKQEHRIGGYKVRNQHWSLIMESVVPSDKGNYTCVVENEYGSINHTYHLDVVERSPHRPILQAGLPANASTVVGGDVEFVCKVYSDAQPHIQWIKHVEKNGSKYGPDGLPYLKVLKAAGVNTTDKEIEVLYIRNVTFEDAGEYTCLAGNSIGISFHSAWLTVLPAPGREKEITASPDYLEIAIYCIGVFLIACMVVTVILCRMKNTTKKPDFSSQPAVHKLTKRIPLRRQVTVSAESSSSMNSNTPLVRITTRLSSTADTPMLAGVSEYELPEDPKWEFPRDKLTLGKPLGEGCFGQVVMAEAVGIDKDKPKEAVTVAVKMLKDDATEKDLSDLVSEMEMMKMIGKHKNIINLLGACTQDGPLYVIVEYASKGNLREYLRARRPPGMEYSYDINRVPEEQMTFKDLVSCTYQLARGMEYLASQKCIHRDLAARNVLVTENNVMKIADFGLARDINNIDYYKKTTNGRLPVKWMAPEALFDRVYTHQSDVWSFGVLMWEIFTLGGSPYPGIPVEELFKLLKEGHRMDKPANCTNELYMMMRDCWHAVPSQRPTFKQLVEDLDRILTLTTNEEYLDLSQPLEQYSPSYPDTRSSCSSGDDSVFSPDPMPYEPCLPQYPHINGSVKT
# Chain of Fibroblast growth factor receptor 3 (Homo sapiens) (P22607 23-806 limits assumed): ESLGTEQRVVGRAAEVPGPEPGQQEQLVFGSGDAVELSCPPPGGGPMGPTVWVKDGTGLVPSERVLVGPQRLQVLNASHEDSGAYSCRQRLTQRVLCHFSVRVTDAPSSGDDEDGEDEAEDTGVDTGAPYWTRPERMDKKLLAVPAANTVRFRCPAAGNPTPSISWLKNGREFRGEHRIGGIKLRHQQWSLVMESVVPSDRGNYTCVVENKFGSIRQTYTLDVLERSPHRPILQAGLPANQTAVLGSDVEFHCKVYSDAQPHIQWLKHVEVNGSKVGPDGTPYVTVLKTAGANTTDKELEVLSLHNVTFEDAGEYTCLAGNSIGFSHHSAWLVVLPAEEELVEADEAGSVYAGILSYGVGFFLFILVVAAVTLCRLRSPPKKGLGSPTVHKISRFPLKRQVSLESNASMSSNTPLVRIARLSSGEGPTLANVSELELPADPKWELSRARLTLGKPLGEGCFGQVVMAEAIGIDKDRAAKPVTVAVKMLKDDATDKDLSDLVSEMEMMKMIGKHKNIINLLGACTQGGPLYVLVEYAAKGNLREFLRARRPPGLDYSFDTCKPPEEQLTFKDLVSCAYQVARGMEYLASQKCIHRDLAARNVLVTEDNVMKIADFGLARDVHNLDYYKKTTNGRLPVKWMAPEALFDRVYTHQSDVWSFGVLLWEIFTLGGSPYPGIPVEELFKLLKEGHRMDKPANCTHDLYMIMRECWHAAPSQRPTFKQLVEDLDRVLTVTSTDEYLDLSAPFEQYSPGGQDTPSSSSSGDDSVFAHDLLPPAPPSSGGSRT
# Chain of Fibroblast growth factor receptor 4 (Homo sapiens) (P22455 22-802 limits assumed): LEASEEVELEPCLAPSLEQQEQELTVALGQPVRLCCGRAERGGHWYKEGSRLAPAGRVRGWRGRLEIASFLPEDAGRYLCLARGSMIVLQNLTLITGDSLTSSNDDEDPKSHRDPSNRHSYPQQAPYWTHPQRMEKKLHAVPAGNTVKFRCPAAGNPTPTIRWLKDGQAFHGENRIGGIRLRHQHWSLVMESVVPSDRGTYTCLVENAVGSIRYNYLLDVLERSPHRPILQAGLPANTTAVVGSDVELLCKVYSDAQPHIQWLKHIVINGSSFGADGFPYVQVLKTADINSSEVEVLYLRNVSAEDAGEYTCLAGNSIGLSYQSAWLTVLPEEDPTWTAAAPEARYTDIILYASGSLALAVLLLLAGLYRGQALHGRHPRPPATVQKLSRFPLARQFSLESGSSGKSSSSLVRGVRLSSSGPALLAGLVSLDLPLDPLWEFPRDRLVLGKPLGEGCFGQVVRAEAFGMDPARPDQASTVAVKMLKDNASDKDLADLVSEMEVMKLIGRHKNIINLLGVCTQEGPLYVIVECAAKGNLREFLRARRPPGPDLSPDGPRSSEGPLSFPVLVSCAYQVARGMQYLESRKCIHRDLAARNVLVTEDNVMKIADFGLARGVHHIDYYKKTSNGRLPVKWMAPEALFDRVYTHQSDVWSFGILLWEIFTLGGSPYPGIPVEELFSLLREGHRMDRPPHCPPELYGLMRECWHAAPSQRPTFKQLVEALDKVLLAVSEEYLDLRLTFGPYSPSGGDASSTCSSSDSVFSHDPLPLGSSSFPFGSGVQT
# Chain of Non-receptor tyrosine-protein kinase TYK2 (Homo sapiens) (P29597 whole entry): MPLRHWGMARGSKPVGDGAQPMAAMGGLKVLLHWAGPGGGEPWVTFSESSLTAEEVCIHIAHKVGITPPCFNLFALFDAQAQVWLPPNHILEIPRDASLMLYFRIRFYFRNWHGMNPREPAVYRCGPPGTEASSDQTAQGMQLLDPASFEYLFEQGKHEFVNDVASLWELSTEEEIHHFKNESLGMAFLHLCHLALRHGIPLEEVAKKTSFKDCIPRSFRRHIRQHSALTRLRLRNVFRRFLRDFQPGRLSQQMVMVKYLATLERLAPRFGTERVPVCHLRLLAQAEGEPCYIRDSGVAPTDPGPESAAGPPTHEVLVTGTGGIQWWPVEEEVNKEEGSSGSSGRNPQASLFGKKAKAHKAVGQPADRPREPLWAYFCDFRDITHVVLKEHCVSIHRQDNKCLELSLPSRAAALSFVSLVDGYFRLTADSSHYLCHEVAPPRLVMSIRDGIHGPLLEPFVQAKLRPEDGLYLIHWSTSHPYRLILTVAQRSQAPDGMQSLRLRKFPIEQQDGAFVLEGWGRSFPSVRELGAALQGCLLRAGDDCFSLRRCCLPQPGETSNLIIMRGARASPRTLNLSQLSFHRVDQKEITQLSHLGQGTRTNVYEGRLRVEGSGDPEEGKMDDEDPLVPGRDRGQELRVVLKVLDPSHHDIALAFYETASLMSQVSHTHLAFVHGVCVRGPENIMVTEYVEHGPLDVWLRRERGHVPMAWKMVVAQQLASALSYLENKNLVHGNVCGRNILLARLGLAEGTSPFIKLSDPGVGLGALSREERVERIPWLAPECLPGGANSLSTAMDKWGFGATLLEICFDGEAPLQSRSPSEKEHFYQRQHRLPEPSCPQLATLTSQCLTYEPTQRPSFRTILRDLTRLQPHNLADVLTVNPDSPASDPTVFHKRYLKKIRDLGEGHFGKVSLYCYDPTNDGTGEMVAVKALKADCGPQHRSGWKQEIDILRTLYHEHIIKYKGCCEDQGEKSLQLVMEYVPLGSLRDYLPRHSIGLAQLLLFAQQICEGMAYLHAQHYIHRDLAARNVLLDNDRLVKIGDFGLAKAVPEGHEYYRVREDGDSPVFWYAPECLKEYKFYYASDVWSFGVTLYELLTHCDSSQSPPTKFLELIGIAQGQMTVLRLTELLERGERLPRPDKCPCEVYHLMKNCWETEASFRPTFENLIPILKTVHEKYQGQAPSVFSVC
# Chain of Tyrosine-protein kinase Fes/Fps (Homo sapiens) (P07332 whole entry): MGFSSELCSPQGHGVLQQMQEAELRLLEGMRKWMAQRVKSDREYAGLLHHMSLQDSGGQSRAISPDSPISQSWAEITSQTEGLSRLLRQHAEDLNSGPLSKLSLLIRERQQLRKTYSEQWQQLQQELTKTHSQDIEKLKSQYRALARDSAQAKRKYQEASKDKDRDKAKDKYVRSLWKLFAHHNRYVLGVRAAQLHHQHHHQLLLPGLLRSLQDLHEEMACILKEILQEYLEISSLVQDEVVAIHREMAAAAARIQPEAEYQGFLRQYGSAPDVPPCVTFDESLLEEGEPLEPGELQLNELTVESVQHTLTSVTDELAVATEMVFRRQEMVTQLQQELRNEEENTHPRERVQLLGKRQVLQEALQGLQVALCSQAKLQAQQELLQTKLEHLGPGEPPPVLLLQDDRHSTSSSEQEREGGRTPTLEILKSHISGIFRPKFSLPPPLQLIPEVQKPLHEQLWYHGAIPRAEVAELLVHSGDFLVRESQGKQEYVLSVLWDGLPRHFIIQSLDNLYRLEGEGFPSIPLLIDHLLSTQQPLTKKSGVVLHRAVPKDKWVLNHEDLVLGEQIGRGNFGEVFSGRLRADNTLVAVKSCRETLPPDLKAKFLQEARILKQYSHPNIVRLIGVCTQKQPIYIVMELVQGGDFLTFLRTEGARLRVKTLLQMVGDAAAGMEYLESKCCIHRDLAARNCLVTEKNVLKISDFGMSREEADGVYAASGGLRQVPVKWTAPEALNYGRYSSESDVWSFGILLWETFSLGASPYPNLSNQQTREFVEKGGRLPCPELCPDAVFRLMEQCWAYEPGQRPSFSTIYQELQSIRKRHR
# Chain of Tyrosine-protein kinase Fgr (Homo sapiens) (P09769 2-529 limits assumed): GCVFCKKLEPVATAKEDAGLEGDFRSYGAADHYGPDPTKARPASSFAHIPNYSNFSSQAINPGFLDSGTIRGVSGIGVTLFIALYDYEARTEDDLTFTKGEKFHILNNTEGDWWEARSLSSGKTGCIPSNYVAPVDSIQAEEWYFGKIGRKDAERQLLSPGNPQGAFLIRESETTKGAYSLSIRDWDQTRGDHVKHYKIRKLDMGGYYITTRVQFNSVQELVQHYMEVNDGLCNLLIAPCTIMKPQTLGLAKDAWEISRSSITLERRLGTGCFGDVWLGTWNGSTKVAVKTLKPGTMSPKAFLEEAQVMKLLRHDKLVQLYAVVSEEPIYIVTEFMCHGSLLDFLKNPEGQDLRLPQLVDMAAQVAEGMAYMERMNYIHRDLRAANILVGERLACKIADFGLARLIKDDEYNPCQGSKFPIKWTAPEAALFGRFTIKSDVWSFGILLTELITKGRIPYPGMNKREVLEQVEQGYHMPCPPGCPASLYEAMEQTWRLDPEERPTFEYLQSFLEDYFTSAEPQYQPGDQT
Compound,inhibition [1] [%],inhibition [2] [%],inhibition [3] [%],inhibition [4] [%],inhibition [5] [%],inhibition [6] [%],inhibition [7] [%],inhibition [8] [%],inhibition [9] [%],inhibition [10] [%],inhibition [11] [%],inhibition [12] [%],inhibition [13] [%],inhibition [14] [%],inhibition [15] [%],inhibition [16] [%],inhibition [17] [%],inhibition [18] [%],inhibition [19] [%],inhibition [20] [%]
NS(=O)(=O)c1cccc(Nc2cc(-c3ccc(F)cc3)n[nH]2)c1,6.71,2.34,2.7,0.46,3.62,0.78,9.22,8.19,8.88,0.98,2.4,6.05,14.4,2.62,15.9,16.3,67.1,-2.62,-1.33,4.42
Cc1nc(-c2ccccc2)n2nc(NCCCN3CCOCC3)ncc12,2.98,2.16,3.03,-1.62,-3.57,3.94,11.8,6.35,4.45,6.31,3.35,2.33,4.11,2.94,-1.07,2.39,4.33,-0.33,0.82,0.92
Cc1ccc(O)cc1Nc1ccnc2ccc(S(C)(=O)=O)cc12,18.5,8.11,39.4,7.68,8.34,5.74,14.5,6.01,11,-0.45,9.15,76.2,81.8,22.2,72.6,2.73,4.94,-0.25,9.66,4.42
COc1cccc(-n2nc(C)c3c(N/N=C(\C)c4ccncc4)ncnc32)c1,1.89,0.8,0.14,1.88,-1.01,3.14,-0.1,1.89,2,1.2,-0.8,1.55,4.36,-0.52,-0.07,0.32,-1.96,-4.92,-0.79,1.37
COc1ccc2ncnc(Nc3ccc(OCc4ccccc4)cc3)c2c1,4.76,0.67,1.33,1.89,-1.53,1.22,2.56,1.63,2.3,1.47,2.59,3.7,15.4,0.14,1.06,0.29,2.85,1.85,-1,1.22
N#Cc1cccc(Nc2nccc(-c3cnn4ncccc34)n2)c1,48.9,7.07,34.3,4.73,8.94,7.31,23.4,9.72,17.2,-0.11,5.22,11.1,41.7,8.37,28.3,18.5,68,7.57,11,7.97
Nc1nccc(-c2c(-c3ccc(F)cc3)nn3cc(C(F)(F)F)ccc23)n1,7.28,5.08,3.62,-4.71,-0.05,0.61,2.87,6.31,1.74,-0.28,0.14,2.64,4.08,-2.26,0.63,2.41,-0.04,-7.47,-2.71,0.03
N#Cc1c(NC(=O)c2ccccc2F)sc2c1CCCC2,1.99,-0.84,-1.66,-6.27,-0.77,-3.13,-2.53,-2.94,-1.6,1.12,-0.54,1.26,1.21,-1.64,-1.09,0.49,-1.06,-2.89,0.85,-1.29
Cc1cc(-c2ccccn2)cc(C)c1/C=C/c1cncc(-c2nn[nH]n2)c1,2.12,3.53,5.62,1.35,–,4.22,7.33,5.34,4.82,2.42,-0.54,2.37,18.2,-0.29,1.74,5.83,3.4,-7.99,-2.42,0.01
Nc1nccc(-c2c(-c3ccc(F)cc3)ncn2CCCN2CCOCC2)n1,5.14,3.13,2.03,1.48,1.16,2.81,5.14,4.29,2.08,–,-1.03,2.89,3.22,0.15,-0.18,-0.59,3.31,-5.08,-1.83,3.82
COc1cc2ncnc(Nc3ccc(C)c(O)c3)c2cc1OC,7.9,2.91,3.54,4.9,17.2,5.64,15.8,6.03,10.2,-0.45,4.07,15.3,46.2,74.6,93.2,0.71,3.03,-2.6,-3.35,6.68
C[C@@H](Oc1cc(-n2cnc3ccc(OCC4CCN(C)CC4)cc32)sc1C(N)=O)c1ccccc1C(F)(F)F,4.43,-1.88,-1.98,-9.02,13,-3.05,7.56,-0.95,0.66,0.86,-0.61,2.16,13.4,-0.83,-0.16,1.99,11,3.19,3.05,-0.92
O=S(=O)(CCOCc1ccc(-c2ccc3ncnc(Nc4ccc(OCc5cccc(F)c5)c(Cl)c4)c3c2)o1)c1ccccc1,-0.81,0.82,1.19,1.05,5.27,-0.62,3.75,0.41,6.24,1.07,0.08,-0.06,2.31,-2.31,0.57,4.16,2.25,-3.61,-0.44,-0.84
NS(=O)(=O)c1ccc(-c2cc3ccncc3cc2OCc2ccccc2)cc1,8.24,2.42,4.62,4.72,3.35,2.27,3.78,2.04,2.76,-2.59,4.68,5.99,4.64,0.22,2.57,2.19,2.5,-4.03,-0.94,3.82
